Abeta yeast res = qHTS for compounds that reverse cellular toxicity of Amyloid beta (A-beta) peptide in yeast: Primary Screen. yeast expressing A-beta42, growth rescue, OD600, 48 h; response scale: 0% DMSO, 100% iron-clioquinol control. Potency, µM (series often up to 46.1 µM), most hits filed as activators. 410,000 tested, 0.063% active; also: nearly all actives have a fitted effect of over 55% in size
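Growth rescue measured by 600 nm absorbance after 48 h yeast culture at 30 C with compound. Values normalized between DMSO and an equimolar ferric chloride plus clioquinol control.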
ClpP mod = qHTS Assay for Activators of ClpP; Potency, µM (doses to about 57.5 µM), for inactives: at the top dose activity change, negative = active; 340,000 tested, 1.9% active; purified B. subtilis ClpP, FRET peptide cleavage, 20 min; active = well fitted falling curve with a large enough effect; inconclusive = small, poorly fitted or top-dose-only effect; inactive = no such curve, though single readings can be large or run the other way; also: the source files actives as falling curves though it sought activators and does not explain the sign; nearly all actives have a fitted effect of over 65% in size
Target sequence (P80244 whole entry, looked up): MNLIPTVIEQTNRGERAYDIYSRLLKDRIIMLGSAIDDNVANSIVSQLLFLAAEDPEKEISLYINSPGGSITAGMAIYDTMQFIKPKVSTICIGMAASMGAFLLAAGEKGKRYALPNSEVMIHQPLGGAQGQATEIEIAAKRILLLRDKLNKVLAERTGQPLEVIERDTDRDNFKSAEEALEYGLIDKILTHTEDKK
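Buffer: 100 mM Tris/HCl pH8, 100 mM KCl, 0.05% low protease BSA, 2.5% glycerol, 0.01% Tween-20. ClpP 10 microg/mL final; 20 min RT; delta FRET normalized to ADEP and DMSO controls.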
Mm-Cpn inhibitor = Inhibitors of TCP-1 ring complex (TRiC) of Methanococcus maripaludis (MmCpn): qHTS. purified Mm-Cpn ATPase, ADP Transcreener TR-FRET. Potency, µM (top dose mostly 76.9 µM), inactives show at the top dose activity, negative = inhibition, most hits filed as inhibitors. 330,000 tested, 0.031% active. AID 504842, 2011; also: % is scaled to controls: 0 for no effect and ±100 for the full control effect; nearly all actives have a fitted effect of over 80% in size
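Inhibition of chaperonin ATP hydrolysis is measured as reduced ADP production, detected by competitive TR-FRET in which signal falls with ADP. Final enzyme 25 nM and ATP 10 uM, reacted 30 min at 37°C.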
FUS yeast rescue = qHTS for Suppressors of FUS Proteinopathy: Primary screen using FUS-linked yeast assay | S. cerevisiae FUS-expressing, growth rescue, OD600, 24 h | Potency, µM (series often up to 76.6 µM), most hits filed as activators | 390,000 tested, 0.24% active | AID 1347120, 2019;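 also: plate controls were DMSO vehicle for no effect and reference control for full effect; nearly all actives have a fitted effect of over 55% in size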
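Quantitative HTS measuring growth restoration of FUS-toxic yeast. Galactose-induced cells (OD 0.005) were exposed 24hr at 30C to compounds at several concentrations, then absorbance at 600 nm was recorded.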
aSyn rescue = qHTS of alpha-syn Inhibitors | 370,000 tested, 0.14% active | Yeast expressing alpha-synuclein, growth rescue, BacTiter-Glo, 24 h | Potency, µM (doses to about 46.1 µM), without a hit: top-dose growth rescue (activation), hits mostly activators; also: % of control where 0% means no effect; nearly all actives have a fitted effect of over 65% in size
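Screening used galactose-induced yeast with toxic alpha-synuclein levels, exposed to compound for 24 hr at 30 deg C. Cell growth, read with BacTiter-Glo luminescence, gave the measured signal.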
TDP-43 yeast inh = qHTS of TDP-43 Inhibitors; TDP-43 expressing yeast growth rescue, BacTiter-Glo, 24 h; Potency, µM (top dose mostly 46.1 µM), without a hit: at the highest dose growth rescue (activation), hits mostly activators; 410,000 tested, 1.8% active; also: % of control where 0% means no effect; nearly all actives have a fitted effect of over 50% in size
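Readout is BacTiter-Glo luminescence of cell growth, so inhibitors register as activators. TDP-43-expressing yeast at OD600=0.02 in galactose medium, after raffinose pregrowth to mid-log, were incubated with compound for 24 hr at 30 deg C.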
Numbers without * were called inactive; i = inactive; ? = inconclusive; . = no result shown; ! = not confirmed by another sample; [ ] = dose if it differs, or a comment. In the library only some 3.6% were active in any assay of this set; here they are far more common. Unless noted, calls follow the shape of the dose curve; as a rule, active = well fitted curve in the direction sought with a large enough effect; inconclusive = small, poorly fitted or top-dose-only effect, or another doubt; inactive = no such curve, though single readings can be large; an effect the other way counts as inactive or inconclusive. Potency is read from the fitted curve at half-maximal effect.

SMILES	Abeta yeast res	ClpP mod	Mm-Cpn inhibitor	FUS yeast rescue	aSyn rescue	TDP-43 yeast inh
CCOc1ccc(-c2nc(C#N)c(NCc3ccc4c(c3)OCO4)o2)cc1	i	4.2%	-3.8%	i	0.9%	20.9%
COc1cn(-c2ccccc2)nc1C(=O)Nc1ccc(C)cc1	i	.	1.3%	i	5.9%	?
CC(Cc1cccs1)NC(=S)Nc1ccc(Cl)c(Cl)c1 (centres undefined)	11.2µM*	.	2.6%	i	-0.3%	-16.7%[0.397 µM]
O=C(c1ccc2c(c1)OCO2)N1CCN(c2cccc(C(F)(F)F)c2)CC1	i	-1.8%	0.2%	i	-0.4%	22.2%
COCc1ccc(-c2c(-c3ccc(OC)cc3)oc(=O)c3cc(OC)c(OC)cc23)cc1	i	31.6µM*	1.0%	?	5.4%	28.8%
N#Cc1c(N)n(C2CCCCC2)c2nc3ccccc3nc12	i	31.6µM*	-0.5%	i	0.0%	4.6%
COc1ccc(S(=O)(=O)NCC(c2cccs2)S(=O)(=O)c2ccccc2)cc1OC (centres undefined)	i	-0.6%	.	i	.	3.16µM*
O=c1c2nncn2ccn1-c1ccc(F)c(F)c1	i	0.4%	.	i	.	23.2%
Cc1ccccc1OCc1nc(-c2ccc(NC(=O)c3ccco3)cc2)no1	i[9.22 µM]	28.2µM*	-9.3%	i	-19.8%	5.3%
CN1C(=O)[C@@](O)(c2cn(C)c3ccccc23)c2ccccc21	i	0.0%	.	i	-1.0%	3.0%
COc1ccc(C/C(N)=N/OC(=O)c2cccs2)cc1	i	0.9%	2.9%	i	-36.5%	15.8µM*
O=C(c1ccc2c(c1)N(Cc1cccc(Cl)c1)C(=O)c1ccccc1S2=O)N1CCN(c2cccc(C(F)(F)F)c2)CC1 (centres undefined)	i	-3.8%	.	?	.	2.3%
CC(C)Cn1cc(C(=O)NCCCN2CCCC2=O)c2c3ccccc3n(C)c2c1=O	i	15.8µM*	-2.6%	i	-0.3%	-15.6%
CCOc1ccc(CC(=O)NCCc2csc(-c3ccc(C(F)(F)F)cc3)n2)cc1	i	-26.5%	.	i	-11.2%	-6.9%
N#Cc1nc(-c2ccc(Cl)cc2)oc1NCCc1ccccn1	i	31.6µM*	0.0%	i	1.9%	-8.2%
CCC(=O)Nc1nonc1-c1nc2ccccc2n1CCC(C)C	i	28.2µM*	-13.5%	i	1.2%	7.5%
O=C1c2cccnc2C(=O)N1Cc1ccccc1	i	1.2%	2.7%	i	-0.9%	15.9%
CCCC(C)NC(=O)c1ccc(C2SCC(=O)N2Cc2ccco2)cc1 (centres undefined)	i	31.6µM*	-0.7%	i	2.0%	1.4%
Cc1nc(CS(=O)(=O)c2ccc(Cl)cc2)cc(Sc2ccccc2Cl)n1	i	-1.1%	-2.1%	i	19.0%	35.5µM*
Nc1c(C(=O)NCc2ccc(F)cc2)c2nc3ccccc3nc2n1CCCN1CCOCC1	i	35.5µM*	-2.9%	?	-3.8%	-21.1%
COc1ccccc1N1CCN(C(=O)Cc2ccc(Cl)cc2)CC1	i	1.8%	2.0%	i	21.1%	2.4%
Clc1ccc2[nH]c3c(c2c1)CCc1cn[nH]c1-3	i	28.2µM*	1.0%	i	-36.0%	?
Cc1ccc(C(=O)/C=C/c2ccc3ncccc3c2)cc1	i	0.6%	-3.0%	i	-3.7%	12.6µM*
O=C(Nc1ccc(S(=O)(=O)N2CCCCC2c2cccnc2)cc1)c1ccc(Br)cc1 (centres undefined)	i	3.1%	.	?	.	-1.8%
O=C(Nc1ccccc1)c1snc2c(=O)[nH]cnc12	i	.	1.8%	i	0.8%	0.0%
SMILES	Abeta yeast res	ClpP mod	Mm-Cpn inhibitor	FUS yeast rescue	aSyn rescue	TDP-43 yeast inh
Cc1cc(/C=C/c2ccnc3ccccc23)ccc1N	.	-3.2%	.	.	6.5%	.
CCCCc1nc(N2CCOCC2)c(C#N)c2c1COC(C)(C)C2	i	28.2µM*	-0.8%	i	2.6%	19.9%
COc1ccc([C@H]2CC(=O)C=C(c3ccc(SC)cc3)C2)cc1	i	-20.8%	-0.2%	i	5.9%	7.8%
CCOc1cc(/C=C/c2ccc3cccc([N+](=O)[O-])c3n2)ccc1OCC(=O)N(C)C	i	.	-0.8%	i	0.6%	-9.9%
CCN1CCSc2ccc(C(=O)NCc3ccc(F)cc3)cc21	i	4.0%	.	i	-6.9%	-12.1%
COC(=O)c1ccc(-c2nc3ccc(C)cc3o2)cc1	i	3.55µM*	?	i	0.3%	19.9%
COc1cccc(NC(=O)CN(CCc2ccccc2)S(=O)(=O)c2ccc(Cl)cc2)c1	i	-5.6%	.	i	.	15.4%
S=C(Nc1ccccc1)N1CCc2ccccc21	?	-1.4%	-2.7%	i	0.8%	12.6µM*
Cc1ccccc1Cn1c2ccccc2c2cnn(CC(=O)NCCCc3ccccc3)c(=O)c21	i	-17.4%	.	i	.	7.2%
CCOC(=O)Cc1csc(NC(=O)c2ccc(NC(C)=O)cc2)n1	i	0.1%	-1.4%	i	-8.9%	-4.8%
O=C(N/N=C/c1cc([N+](=O)[O-])ccc1O)C1CCCCC1	i	0.9%	1.3%	i	3.98µM*	9.9%
COc1ccc(NC(=O)C2CC(c3c(F)cccc3Cl)=NO2)cc1 (centres undefined)	i	1.7%	0.0%	i	-1.7%	12.6µM*
O=C(Nc1ccc2oc(-c3ccccc3F)nc2c1)c1ccc2c(c1)OCCO2	i	28.2µM*	-2.8%	?	-2.3%	-23.0%
CC1=C(C#N)C(c2cn(-c3ccccc3)nc2-c2cccs2)C(C#N)=C(C)N1	i	35.5µM*	-13.1%	i	-7.1%	2.0%
COCCn1c(SCC(=O)NCC2CCCO2)nc2c(c1=O)SC(C)C2 (centres undefined)	i	-0.5%	-0.8%	i	-2.3%	13.8%
COC(=O)c1cc2oc3ccccc3c2n1Cc1ccccn1	i	?	0.7%	i	-20.3%	12.6µM*
O=C(COC(=O)Cc1ccc(Cl)cc1Cl)Nc1ccccc1OC(F)F	i	0.7%	1.4%	i	8.6%	20µM*
COC(=O)[C@]12C[C@H](CC(=O)NCC34CC5CC(CC(C5)C3)C4)C(=O)N(Cc3cccc4ccccc34)C1=C[C@H](C(C)(C)C)O[C@@H]2C	.	.	.	i	.	.
Cc1cc(N(C)Cc2ccccc2)n2nc(-c3ccc(C(C)(C)C)cc3)nc2n1	i	-3.1%	.	?	.	15.8µM*
O=C1CCCc2c1cc(C(=O)NC1CCSC1=O)c(=O)n2-c1ccccc1 (centres undefined)	i	25.1µM*	-2.2%	i	-3.4%	6.5%
CCOC(=O)Cn1c(=N)n(CCOc2ccc(F)cc2)c2ccccc21	i	3.98µM*	-1.7%	i	5.0%	5.3%
O=C(COc1ccccc1F)Nc1nnc(-c2ccncc2)s1	i	-39.5%	-13.3%	i	-1.6%	-11.1%
CCN(CCCNC(=O)c1cc(Nc2ccc(OC)cc2OC)nc2ccccc12)c1cccc(C)c1	i	-6.8%	.	?	.	16.6%
